Screening results deposited in PubChem BioAssay by National Center for Advancing Translational Sciences (NCATS).
Rows were chosen to be rich in hits. Some 3.1% of all compounds tested hit in one or more screens of this group.
PLK1 PBD block – PLK1 (human) polo-box domain binding inhibition; AID 720504; P53350; 360,000 tested, 2.8% active; Potency, µM, hits mostly inhibitors; Plk1 PBD binding of FITC phosphopeptide, fluorescence polarization; further: series mostly up to about 57 µM; nearly all actives have a fitted effect of over 65% in size
S-ASM inh – blocks human secretory acid sphingomyelinase | P17405 | placental ASM, HMU-PC fluorogenic substrate, 60 min | Potency, µM (doses to about 57.5 µM), usual class: inhibitors | 340,000 tested, 0.006% active | AID 504937
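Steps: dispense placental human ASM, pin compound, wait 10 min at room temperature, add HMU-PC0 substrate at 9 uM final, incubate 60 min at 37 °C, add stop solution raising pH to 10, read fluorescence.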
Tb PFK inh – inhibitors of T. brucei phosphofructokinase; O15648; AID 485367; Potency, µM (doses to about 57.5 µM), most hits filed as inhibitors; T. brucei PFK, ADP-Glo luminescence; 330,000 tested, 0.17% active; further: nearly all actives have a fitted effect of over 60% in size
Target sequence (O15648 whole entry, looked up): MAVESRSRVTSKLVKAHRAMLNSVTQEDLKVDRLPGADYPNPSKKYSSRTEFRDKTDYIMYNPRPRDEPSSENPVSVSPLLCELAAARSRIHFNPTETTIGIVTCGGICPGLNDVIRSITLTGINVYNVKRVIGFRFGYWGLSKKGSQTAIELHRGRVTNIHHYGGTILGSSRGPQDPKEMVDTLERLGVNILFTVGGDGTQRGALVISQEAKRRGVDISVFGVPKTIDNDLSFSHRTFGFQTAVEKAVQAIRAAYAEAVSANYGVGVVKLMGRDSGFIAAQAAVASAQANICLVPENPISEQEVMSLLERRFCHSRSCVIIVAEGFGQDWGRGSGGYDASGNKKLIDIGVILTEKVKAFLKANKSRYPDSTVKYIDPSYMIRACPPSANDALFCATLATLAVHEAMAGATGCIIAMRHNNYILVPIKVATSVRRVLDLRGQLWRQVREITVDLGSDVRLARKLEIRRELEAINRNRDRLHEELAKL
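Luminescent ADP detection (ADP-Glo, two-step: ATP depletion then ADP-to-ATP conversion for luciferase) reported PFK activity after 45 min room-temperature reaction of 1.25 nM enzyme with 0.5 mM F6P and 0.1 mM ATP at pH 8.0.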
TDP1 block – TDP1 (human) enzyme inhibition. Potency, µM (highest dose often 130 µM), usual class: inhibitors. AID 485290. 350,000 tested, 0.28% active. recombinant TDP1, AlphaScreen DNA substrate cleavage. Q9NUW8; further: nearly all actives have a fitted effect of over 40% in size
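Here, a 5' biotin and 3' phosphotyrosine-FITC DNA oligonucleotide reports Tdp1 activity: intact substrate bridges AlphaScreen beads, while cleavage leaves a 3' phosphate and drops signal. All incubations at room temperature.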
VDR inhibitor – blocks the human vitamin D receptor; P11473; VDR-SRC2-3 peptide fluorescence polarization, 2 h; Potency, µM, most hits filed as inhibitors; 400,000 tested, 0.93% active
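Signal is fluorescence polarization, reporting how far test compounds block the interaction of VDR with the SRC2-3 coregulator peptide after a 2 h room-temperature incubation.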
Pin1 inh – blocks the human prolyl isomerase Pin1. Q13526. Pin1 FP peptide displacement, HiFluor488, 10 min. Potency, µM (top dose mostly 115 µM), most hits filed as inhibitors. 390,000 tested, 0.009% active; active means well fitted inhibition curve with a large enough effect in the polarisation, with a control signal flat, not every such curve was filed as active; inconclusive means small, poorly fitted or top-dose-only effect, or effect the other way, or a change in a side signal; inactive means no such curve, though single readings can be large or run the other way; the % refers to the polarisation
Target sequence (Q13526 whole entry, looked up): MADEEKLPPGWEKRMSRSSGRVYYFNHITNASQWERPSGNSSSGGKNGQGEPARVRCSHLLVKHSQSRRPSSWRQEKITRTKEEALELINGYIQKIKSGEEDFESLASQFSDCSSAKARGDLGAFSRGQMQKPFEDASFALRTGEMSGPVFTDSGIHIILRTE
Numbers stand for hits; 0 = inactive; ? = inconclusive; - = not tested or not shown; ! = a repeat was not active; [ ] = another dose, or the depositor's remark. Unless noted, the call rests on the fitted dose curve; in most records, active means well fitted curve in the direction sought with a large enough effect; inconclusive means small, poorly fitted or top-dose-only effect, or another doubt; inactive means no such curve, though single readings can be large; an effect the other way counts as inactive or inconclusive.

SMILES | PLK1 PBD block | S-ASM inh | Tb PFK inh | TDP1 block | VDR inhibitor | Pin1 inh
C[C@@]12C(=O)OC(=O)[C@]1(C)[C@H]1CC[C@@H]2O1 | - | - | - | 0[21 µM] | 0 | -
O=C(O)Cc1cccnc1C(=O)O | - | - | - | 0 | 0 | -
CCOc1cc(OP(=S)(OC)OC)nc(CC)n1 | - | - | - | 0 | 22µM | -
CC1=C[C@@H]2c3cccc4[nH]cc(c34)C[C@H]2N(C)C1 | ? | 0 | 0 | 0 | 50µM! | ?
CC(=O)CC(c1ccccc1[N+](=O)[O-])c1c(O)c2ccccc2oc1=O (centres undefined) | 0 | 0 | 0 | 0 | 0 | 0
CN1Cc2ccccc2[C@@H]2c3cccc4[nH]cc(c34)C[C@H]21 | - | - | - | 0 | 14µM | -
Cc1[nH]n(-c2ccccc2)c(=O)c1C(c1cccc([N+](=O)[O-])c1O)c1c(C)[nH]n(-c2ccccc2)c1=O | 8.4µM | 0 | ? | 0 | ? | 0
COc1c(O)c2c(=O)cc(OC)c3c4c(OC)cc(=O)c5c(O)c(OC)c(C[C@@H](C)OC(=O)c6ccccc6)c(c(c1C[C@@H](C)OC(=O)Oc1ccc(O)cc1)c23)c54 | - | - | - | 0 | 50µM | -
O=c1[nH]c(=O)n(-c2ccccc2)c(O)c1/C=C1/C(c2ccccc2)=Nc2ccccc21 | 11µM | 0 | 0 | 0 | ? | 0
CCc1cccc(NC(=O)c2ccc(NC(=O)N3CCSc4ncccc43)cc2)c1 | - | - | - | 0 | 0 | ?
C=CC(C)=O | - | - | - | 0 | - | -
CC[C@@H]1/C=C/C=C/C[C@H](C)[C@@H](O)[C@](C)(O)C(=O)[C@H](C)[C@@H](O)[C@H](C)C(=O)[C@H](C)[C@@H](O)[C@H](C)/C=C/C(=O)O[C@H]2[C@@H](C)[C@@H](CC1)O[C@@]1(CC[C@@H](C)[C@@H](C[C@H](C)O)O1)[C@@H]2C | - | - | - | 0 | ? | -
Cc1cc(OC(=O)N(C)C)n(-c2ccccc2)n1 | 0 | 0 | 0 | 0 | 0 | 0
c1ccc2c(c1)-c1cccc3cccc-2c13 | 0 | 0 | 0 | 0 | 0 | 0
COc1cc(/C=C(/C)[N+](=O)[O-])ccc1OCc1ccccc1Cl | 2.4µM | 0 | 0 | 0 | 8.9µM | 0
CS(=O)c1ccc(-c2nc(-c3ccc(F)cc3)c(-c3ccncc3)[nH]2)cc1 (centres undefined) | - | - | - | 0 | ? | -
C[C@@H]1Cc2c(Cl)cc(C(=O)N[C@@H](Cc3ccccc3)C(=O)O)c(O)c2C(=O)O1 | - | - | - | 0 | 0 | -
Cc1cccn2c(=O)cc(COc3cccc(NC(=O)COc4ccc(F)cc4)c3)nc12 | - | - | - | 0 | 0 | 0
CN1CCCCC1Cn1cc(C(=O)c2cc([N+](=O)[O-])ccc2I)c2ccccc21 (centres undefined) | - | - | - | 0 | 0 | -
Cc1ccc(/C=C2\C(=O)NC(=O)N(CC3CCCO3)C2=O)s1 (centres undefined) | 4.7µM | 0 | 0 | - | ? | 0
CCOC(=O)CC(SP1(=S)OCC2(CCCCC2)CO1)C(=O)OCC (centres undefined) | 0 | 0 | - | - | 0 | ?
OC(c1ccc(Cl)cc1)(c1cncnc1)c1ccccc1Cl (centres undefined) | - | - | - | 0 | ? | -
COc1cc(C(c2c(C)[nH]n(-c3ccccc3)c2=O)c2c(C)[nH]n(-c3ccccc3)c2=O)cc(OC)c1OC | 2.1µM | 0 | 0 | 0 | ? | 0
CCCc1[nH][nH]c(=O)c1C(c1ccccc1)C(C#N)C#N (centres undefined) | 12µM | 0 | 0 | 0 | ? | 0
COC(=O)C1=Nc2ccccc2/C1=C\c1c(O)n(C)c(=O)n(C)c1=O | 4.7µM | 0 | 0 | 0 | ? | 0
SMILES | PLK1 PBD block | S-ASM inh | Tb PFK inh | TDP1 block | VDR inhibitor | Pin1 inh
COc1ccc(-n2c(-c3ccc(C)cc3)nc3ccccc3c2=O)cc1 | 0 | 0 | 0 | 0 | 0 | 0
CCCCC/C=C\C/C=C\C/C=C\C/C=C\CCCC(=O)NCc1ccc(O)c(OC)c1 | - | - | - | 0 | 45µM | -
CCCc1[nH][nH]c(=O)c1C(c1ccc(Cl)cc1)C(C#N)C#N (centres undefined) | 21µM | 0 | 0 | 0 | 0 | 0
Cc1ccc(N2C(=O)/C(=C/c3ccc(CN(CCC#N)S(C)(=O)=O)o3)C(=O)NC2=S)cc1 | 6µM | 0 | 0 | 0 | ? | ?
CCCCC/C=C\C/C=C\C/C=C\CCCCC(=O)NCCO | - | - | - | 0 | 0 | -
C[C@]12CCC3C(CC[C@]4(O)C[C@@H](O)CC[C@]34C=O)[C@@]1(O)CC[C@@H]2C1=CC(=O)OC1 (some centres undefined) | - | - | - | 0 | 0 | -
CCCC(Cn1cncn1)c1ccc(Cl)cc1Cl (centres undefined) | - | - | - | 0 | 0 | -
CN1C(=O)C(=Cc2c(OCc3cnc(Cl)s3)ccc3ccccc23)C(=O)N(C)C1=O | 4.7µM | 0 | ? | 0 | ? | 0
CC(=O)OCC1=C(C(=O)O)N2C(=O)[C@@H](NC(=O)CCC[C@@H](N)C(=O)O)[C@H]2SC1 | - | - | - | - | 0 | -
Cc1ccc(S(=O)(=O)N(C)C[C@H]2Oc3c(NC(=O)Nc4cccc5ccccc45)cccc3C(=O)N([C@@H](C)CO)C[C@@H]2C)cc1 | 0 | 0 | 0 | 0 | 0 | 0
O=c1[nH]c(=O)n(-c2cccc(F)c2)c(O)c1/C=C1\C=Nc2ccccc21 | ? | 0 | ? | - | 0 | 0
O=c1[nH]c(=S)[nH]c(O)c1/C=C1/C=c2ccccc2=N1 | 1.3µM | 0 | 0 | - | 0 | 0
CC(=O)[O][Hg][c]1ccccc1 | - | - | - | 32µM | 1.8µM | -
CCC(=O)OC1(c2ccccc2)CCN(C)CC1C (centres undefined) | 24µM | 0 | 0 | 0 | 0 | 0
CC(=O)NC1N=C(C)N(c2ccccc2)C1=O (centres undefined) | 27µM | 0 | 0 | 0 | ? | 0
NCCc1cc(O)c(O)cc1O | 15µM | 0 | - | 0.25µM | 89µM | ?
CCOC(=O)CC(SP(=S)(OC)OC)C(=O)OCC (centres undefined) | - | - | - | 0 | 28µM | -
Cc1cccc(-n2c(O)c(C=Nc3ccc(Br)cn3)c(=O)[nH]c2=O)c1 | 6µM | 0 | 0 | 0 | 20µM | 0
Cn1c(O)c(/C=C2\C=Nc3ccccc32)c(=O)n(C)c1=O | 0 | 0 | 0 | - | 0 | ?
NC(=O)CSc1nc2cc(S(=O)(=O)N3CCOCC3)ccc2o1 | 12µM | 0 | 0 | 0 | ? | 0
COc1ccc(-n2c(-c3ccccc3[N+](=O)[O-])nc3ccccc3c2=O)cc1 | 21µM | 0 | 0 | - | ? | 0
COP(=S)(OC)Oc1ccc([N+](=O)[O-])c(C)c1 | - | - | - | 0 | 22µM | -
O=C(O)c1ccc(-n2c(O)c(/C=C3\C=Nc4ccccc43)c(=O)[nH]c2=O)cc1 | 9.5µM | 0 | ? | - | 0 | 0
COc1ccc(CCN)cc1O | 0 | 0 | - | 0 | 0 | 0
COC(=O)C1=Nc2ccccc2/C1=C\c1c(O)n(-c2ccc(OC)cc2)c(=O)[nH]c1=O | 3.4µM | 0 | 0 | 0 | ? | 0
CCN(CC)c1ccc(/C=C2\C(=O)NC(=O)N(CC3CCCO3)C2=O)cc1 (centres undefined) | ? | 0 | 0 | 0 | 0 | 0
